Source: PubChem BioAssay
Values joined by “and” are separate entries in the source; they are usually repeats but may differ in a detail not shown here. Equal values may be shown once. Active and inactive are the calls of the source.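 Rule for the calls: active = normalized viability below 100% at a tested concentration; inactive = the rest.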

Experiment: MELAS cybrid and Rieske KO viability enhancers – cell-based, MELAS cybrids, Rieske KO mouse fibroblasts, CellTiter-Glo, primary screen (AID 1508586);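 note: z relative to plate mean and SD of compound and empty wells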
Settings: Rieske KO mouse fibroblast survival, low glucose, CellTiter-Glo 72 h
In the case of O=c1[nH]cc(F)c(=O)[nH]1, the z-score is reported as 0.32 and 1.37 and 2.42. With CCc1nc(N)nc(N)c1-c1ccc(Cl)cc1 the z-score was 0.731 and -0.178. For CCc1cccc2c3c([nH]c12)C(CC)(CC(=O)O)OCC3 (stereo unspecified), the z-score was -0.359. With Cc1ccccc1C(OCCN(C)C)c1ccccc1 (stereo unspecified) the z-score was -0.358 and 0.0536. With Cc1ccc(C)c(OCCCC(C)(C)C(=O)O)c1 the z-score was 0.636 and -0.228 and 0.576. With NC(=O)c1cnccn1 the z-score was -1 and -0.0443. For CCCCCCNC(=O)n1cc(F)c(=O)[nH]c1=O, the z-score was 0.677 and -3.1. In the case of COC1=CC(=O)C[C@@H](C)[C@]12Oc1c(Cl)c(OC)cc(OC)c1C2=O, the z-score is reported as 0.726. With Cc1ncc([N+](=O)[O-])n1CC(C)O (stereo unspecified) the z-score was 0.828 and -0.245 and -0.0796. For N[C@@H](C(=O)N[C@@H]1C(=O)N2C(C(=O)O)=C(Cl)CS[C@H]12)c1ccccc1, the z-score was -0.142. CO[C@@]1(NC(=O)Cc2cccs2)C(=O)N2C(C(=O)O)=C(COC(N)=O)CS[C@@H]21 gave a z-score of -0.518. In the case of OCCN1CCN(CCCN2c3ccccc3Sc3ccc(C(F)(F)F)cc32)CC1, the z-score is reported as -0.139 and 0.376. CN(C)CCOC(c1ccc(Cl)cc1)c1ccccn1 (stereo unspecified) showed a z-score of -1.05. Molecule Cc1onc(-c2c(Cl)cccc2Cl)c1C(=O)N[C@@H]1C(=O)N2[C@@H]1SC(C)(C)[C@@H]2C(=O)O has a z-score of 0.0231. With COc1cc2nc(N(C)CCCNC(=O)C3CCCO3)nc(N)c2cc1OC (stereo unspecified) the z-score was 0.382 and 0.0438. For NS(=O)(=O)c1cc(C2(O)NC(=O)c3ccccc32)ccc1Cl (stereo unspecified), the z-score was -0.339. Work on CN(C)CCc1c[nH]c2ccc(C[C@H]3COC(=O)N3)cc12 yielded a z-score of -0.25. For Cc1ccc(-c2cc(C(F)(F)F)nn2-c2ccc(S(N)(=O)=O)cc2)cc1, the z-score was 1.13 and 1.16 and 1.29. Work on CN[C@H]1CC[C@@H](c2ccc(Cl)c(Cl)c2)c2ccccc21 yielded a z-score of 0.309. In the case of O=S(=O)(O)CCS, the z-score is reported as 0.659 and -0.304. For C/C=C/C(=O)N(CC)c1ccccc1C, the z-score was -1.25 and -1.17. For COc1ccc(OC)c(C(O)CNC(=O)CN)c1 (stereo unspecified), the z-score was -0.177. With Cn1cnc([N+](=O)[O-])c1Sc1ncnc2nc[nH]c12 the z-score was 0.8 and 0.138. For c1ccc2[nH]c(-c3cscn3)nc2c1, the z-score was 0.655 and 0.153. In the case of CCCNCC(O)COc1ccccc1C(=O)CCc1ccccc1 (stereo unspecified), the z-score is reported as -0.529 and -0.098 and 0.366. With NC(=O)N1c2ccccc2CC(=O)c2ccccc21 the z-score was -1.12 and 0.011 and -0.438. In the case of Cc1cn([C@H]2C[C@H](N=[N+]=[N-])[C@@H](CO)O2)c(=O)[nH]c1=O, the z-score is reported as 0.0413 and -0.28. In the case of CN(CCOc1ccc(CC2SC(=O)NC2=O)cc1)c1ccccn1 (stereo unspecified), the z-score is reported as 0.76 and -1.4. For COc1ccccc1OCC(O)COC(N)=O (stereo unspecified), the z-score was -0.0724 and 0.212. OC(CCN1CCCC1)(c1ccccc1)C1CCCCC1 (stereo unspecified) showed a z-score of 0.369. Molecule O=C1C(CCS(=O)c2ccccc2)C(=O)N(c2ccccc2)N1c1ccccc1 (stereo unspecified) has a z-score of 0.23. For COC(=O)Nc1nc2ccc(C(=O)c3ccccc3)cc2[nH]1, the z-score was 0.0815 and 0.438 and 0.923. With CN1CCCC(n2nc(Cc3ccc(Cl)cc3)c3ccccc3c2=O)CC1 (stereo unspecified) the z-score was 0.19 and 0.396. NCc1ccc(S(N)(=O)=O)cc1 gave a z-score of -0.0568. With Clc1ccc2c(c1)C(N1CCNCC1)=Nc1ccccc1O2 the z-score was 0.449 and -0.479. CC(C)(C)NCC(O)COc1cccc2c1C[C@H](O)[C@H](O)C2 (stereo partly specified) gave a z-score of -0.345. With NS(=O)(=O)c1cc2c(cc1Cl)NC=NS2(=O)=O the z-score was 0.72 and -0.309.

Experiment: drug combination growth inhibition, ovarian cancer – cell-based, oncology-focused library, rucaparib conditional, profiling panel (AID 1508598)
Settings: patient-derived ovarian cancer cells, CellTiter-Glo viability, 144 h; at 0.000305 µM; OCI-C5x cells; with rucaparib 10 µM; stronger effect = lower value; 100% = cells with rucaparib alone
With O=c1[nH]cc(F)c(=O)[nH]1 the viability was 118% (inactive). With CCCCCCNC(=O)n1cc(F)c(=O)[nH]c1=O the viability was 125% (inactive). In the case of Cc1ccc(-c2cc(C(F)(F)F)nn2-c2ccc(S(N)(=O)=O)cc2)cc1, the viability is reported as 113% (inactive). For CN(CCOc1ccc(CC2SC(=O)NC2=O)cc1)c1ccccn1 (stereo unspecified), the viability was 112% (inactive).

Same assay, conditions: patient-derived ovarian cancer cells, CellTiter-Glo viability, 144 h; at 0.000305 µM; OCI-C5x cells; without rucaparib; stronger effect = lower value
In the case of O=c1[nH]cc(F)c(=O)[nH]1, the viability is reported as 111% (inactive). In the case of CCCCCCNC(=O)n1cc(F)c(=O)[nH]c1=O, the viability is reported as 114% (inactive). In the case of Cc1ccc(-c2cc(C(F)(F)F)nn2-c2ccc(S(N)(=O)=O)cc2)cc1, the viability is reported as 107% (inactive). With CN(CCOc1ccc(CC2SC(=O)NC2=O)cc1)c1ccccn1 (stereo unspecified) the viability was 124% (inactive).

Same assay, conditions: patient-derived ovarian cancer cells, CellTiter-Glo viability, 144 h; at 0.000305 µM; OCI-P5x cells; with rucaparib 20 µM; stronger effect = lower value; 100% = cells with rucaparib alone
In the case of O=c1[nH]cc(F)c(=O)[nH]1, the viability is reported as 113% (inactive). For CCCCCCNC(=O)n1cc(F)c(=O)[nH]c1=O, the viability was 108% (inactive). With Cc1ccc(-c2cc(C(F)(F)F)nn2-c2ccc(S(N)(=O)=O)cc2)cc1 the viability was 84.7% (active). In the case of CN(CCOc1ccc(CC2SC(=O)NC2=O)cc1)c1ccccn1 (stereo unspecified), the viability is reported as 91.6% (active).

Same assay, conditions: patient-derived ovarian cancer cells, CellTiter-Glo viability, 144 h; at 0.000305 µM; OCI-P5x cells; without rucaparib; stronger effect = lower value
With O=c1[nH]cc(F)c(=O)[nH]1 the viability was 111% (inactive). With CCCCCCNC(=O)n1cc(F)c(=O)[nH]c1=O the viability was 129% (inactive). With Cc1ccc(-c2cc(C(F)(F)F)nn2-c2ccc(S(N)(=O)=O)cc2)cc1 the viability was 92.4% (active). With CN(CCOc1ccc(CC2SC(=O)NC2=O)cc1)c1ccccn1 (stereo unspecified) the viability was 99.1% (active).

Same assay, conditions: patient-derived ovarian cancer cells, CellTiter-Glo viability, 144 h; at 0.00122 µM; OCI-C5x cells; with rucaparib 10 µM; stronger effect = lower value; 100% = cells with rucaparib alone
For O=c1[nH]cc(F)c(=O)[nH]1, the viability was 121% (inactive). For CCCCCCNC(=O)n1cc(F)c(=O)[nH]c1=O, the viability was 128% (inactive). For Cc1ccc(-c2cc(C(F)(F)F)nn2-c2ccc(S(N)(=O)=O)cc2)cc1, the viability was 104% (inactive). For CN(CCOc1ccc(CC2SC(=O)NC2=O)cc1)c1ccccn1 (stereo unspecified), the viability was 116% (inactive).

Same assay, conditions: patient-derived ovarian cancer cells, CellTiter-Glo viability, 144 h; at 0.00122 µM; OCI-C5x cells; without rucaparib; stronger effect = lower value
With O=c1[nH]cc(F)c(=O)[nH]1 the viability was 108% (inactive). In the case of CCCCCCNC(=O)n1cc(F)c(=O)[nH]c1=O, the viability is reported as 121% (inactive). In the case of Cc1ccc(-c2cc(C(F)(F)F)nn2-c2ccc(S(N)(=O)=O)cc2)cc1, the viability is reported as 111% (inactive). With CN(CCOc1ccc(CC2SC(=O)NC2=O)cc1)c1ccccn1 (stereo unspecified) the viability was 133% (inactive).
